Source: PubChem BioAssay (Broad Institute)
The sample as a whole holds a higher share of hits than the screen did.
U2OS ROS induce: ROS inducers in U2OS cancer cells, primary screen, cell-based, H2DCF-DA fluorescence; U2OS ROS induction; hit rate 2% among 46,000; ROS induction (% of piperlongumine), % at 10 µM; in the data active means ROS induction above about 79%, passing the limit was not always enough;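 further: 0% = DMSO vehicle median and 100% = reference compound median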
YB-1 expr inh: inhibitors of YB-1 gene expression, primary screen, cell-based, fluorescence | U2OS, qRT-PCR YB-1 vs CDIP delta delta Cp, 16 h; hits give high values; zero = DMSO, each unit about twofold | delta delta Cp (YB-1 minus CDIP) (no concentration beside the values) | hit rate 0.37% among 30,000 | AID 434959, 2010;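 active means delta delta Cp rounded down to an integer at or above 3, about 3 SD of DMSO wells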;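 further: higher means less YB-1 transcript or more CDIP transcript relative to DMSO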
NOMO-1 viab: NOMO-1 AML cell viability reduction, primary screen, STK33 inhibitor project, CellTiter-Glo luminescence. inhibition, % (concentration not given with the values). NOMO-1 AML viability, 72 h. hit rate 7.5% among 37,000; in the data active means inhibition above about 80%
MITF inh: inhibitors of MITF, primary screen, MITF inhibitor project, cell-based, luminescence; AID 2240, 2010; TRPM1 promoter luciferase, 24 h; inhibition, % (test concentration not listed); hit rate 0.28% among 37,000; in the data active means inhibition above about 85%;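 further: human melanocyte line stably carrying TRPM1 promoter luciferase reporter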
PD-1 reverse act: activators reversing PD-1 mediated T-cell inhibition, primary screen, luminescence, primary human CD4 T cells, PD-L1 beads; AID 2316, 2010; activation, % (concentration not given with the values); CellTiter-Glo 96 h; 29,000 tested, under 10 active; call rule not given here;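 further: 0% = median vehicle wells and 100% = positive control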
Starred values were filed as active, the others as inactive; . = no result shown.

SMILES	U2OS ROS induce	YB-1 expr inh	NOMO-1 viab	MITF inh	PD-1 reverse act
O=C1O[C@H](c2ccccc2)[C@H](c2ccccc2)N2[C@H]1[C@@H](C(=O)Nc1nc3ccccc3s1)[C@]1(C(=O)Nc3ccc(C#CCCO)cc31)[C@H]2c1ccc(OCCO)cc1	12.3	-0.228	.	.	.
Cc1ccc2ncc(-c3ccc4cc(C)ccc4n3)cc2c1	3.3	.	.	.	.
C[C@H](CO)N1C[C@H](C)[C@H](CN(C)Cc2ccc(Cl)c(Cl)c2)Oc2c(NC(=O)CCCCCC(=O)Nc3ccccc3N)cccc2C1=O	121.4*	-0.0691	113.9*	41.3	-0.7
Nc1nnc(SCC(=O)Nc2cccc(Cl)c2Cl)s1	-7.2	.	54.6	-13.0	1.0
N#Cc1c(-c2ccccc2)cc(-c2cccs2)nc1SCS(=O)Cc1ccccc1 (configuration not stated)	107.7*	.	.	.	.
C=C1C(=O)O[C@@H]2C[C@@]3(C)CC(=O)C=C(C)C3C[C@H]12 (some centres not stated)	111.1*	-0.322	119.5*	0.7	-6.4
CN1C(=O)C(O)(CC(=O)c2ccccc2)c2ccccc21 (configuration not stated)	-12.3	.	.	.	.
C=CCNC(=O)[C@@H]1[C@H]2C(=O)O[C@H](c3ccccc3)[C@H](c3ccccc3)N2[C@H](c2ccc(OCCO)cc2)[C@@]12C(=O)Nc1ccc(C#CC3(O)CCCCCC3)cc12	85.1*	-0.17	.	.	.
C=C1C(=O)O[C@@H]2/C=C(/COC(C)=O)CC/C=C(/CO)CC[C@@H]12	42.2	0.182	116.8*	-31.1	-2.8
CN(Cc1ccccc1)C(=O)Cn1nc(-c2ccc(Cl)cc2)ccc1=O	-10.9	.	.	.	.
N#Cc1c(-c2ccccc2)cc(-c2ccccc2)nc1SCC(O)CS(=O)Cc1ccccc1 (configuration not stated)	144.4*	.	.	.	.
C[C@H](CO)N1C[C@H](C)[C@H](CN(C)C(=O)Nc2ccc(F)cc2)Oc2c(NC(=O)CCCCCC(=O)Nc3ccccc3N)cccc2C1=O	-4.6	-0.427	23.3	-24.7	-0.1
C=CCNC(=O)COc1ccc(Cl)cc1Cl	20.2	0.525	115.0*	-33.5	0.9
C[C@H]1CN([C@@H](C)CO)C(=O)Cc2cc(NC(=O)Nc3ccc(C(F)(F)F)cc3)ccc2O[C@@H]1CN(C)S(=O)(=O)c1cn(C)cn1	-8.7	0.00678	-11.1	-8.5	0.6
C[C@@H]1CN([C@@H](C)CO)C(=O)c2cccc(NC(=O)Nc3ccc(C(F)(F)F)cc3)c2O[C@@H]1CN(C)Cc1ccc(Oc2ccccc2)cc1	14.6	-0.48	94.9*	-11.7	-10.7
